Assay results: PubChem BioAssay (NCATS)
“And” between values parts separate entries of the source, which are not always exact repeats. Equal entries are not always repeated. Results filed as inconclusive are left out. Entries that show only a call come without a potency. The source made the active and inactive calls. Unless noted, calls follow the shape of the dose curve; as a rule, active = well fitted curve in the direction sought with a large enough effect; inconclusive = small, poorly fitted or top-dose-only effect, or another doubt; inactive = no such curve, though single readings can be large; an effect the other way counts as inactive or inconclusive.

Experiments:
[1] = target: Mitogen-activated protein kinase 10 (Mus musculus) (UniProt Q61831); experiment: JNK3 AlphaScreen Assay (AID 530; active = well fitted curve in either direction with a large enough effect, not every such curve was filed as active;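 also: kinase came from lysate of stimulated human HepG2 cells; signal reports phosphorylation of biotinylated GST-cJun 1-79 at Ser73 with 10 µM ATP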)
Outline: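 Compound titrations were preincubated 15 minutes at room temperature with substrate, antibody and pre-activated JNK3-containing HepG2 lysate. Reactions were started with 10 uM ATP and stopped with EDTA-containing bead buffer for AlphaScreen detection.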

[2] = Cell Viability - NIH 3T3 (AID 541); conditions: NIH 3T3 cell viability, qHTS; activity change, negative = cytotoxicity: at 92.2 µM (top of the series); also: nearly all actives have a fitted effect of over 25% in size
Outline: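 Mouse NIH 3T3 fibroblasts, 1000 cells/well, rested 5 hr at 37 °C, then exposed to compound for 40 hr at 37 °C in complete medium. Viability read as intracellular ATP by CellTiter-Glo luminescence; AC50 from Hill-equation fits of concentration-response data.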

[3] = Cell Viability - SH-SY5Y (AID 544); conditions: SH-SY5Y neuroblastoma cell viability; viability change, negative = cytotoxic: at 92.2 µM (top of the series); also: nearly all actives have a fitted effect of over 55% in size
Outline: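 SH-SY5Y human neuroblastoma cells (1500/well) incubated 5 h, then compound-treated 40 h at 37 °C in complete medium. Viability read as intracellular ATP by CellTiter-Glo luminescence after 20 min; AC50 from Hill-equation fits of qHTS concentration-response.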

[4] = Cell Viability - LYMP2-013 (AID 970); also: nearly all actives have a fitted effect of over 55% in size
Outline: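 Human lymphoblastoid LYMP2-013 cells, 2500/well, treated 24 h at 37 C in complete medium; viability as intracellular ATP by CellTiter-Glo luminescence after 30 min. AC50 from Hill fits of qHTS concentration-response.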

[5] = Cell Viability - LYMP2-023 (AID 975);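 also: cellular ATP measured by luciferase luminescence as viability proxy; cells exposed to compound for 24 hours at 37 °C; nearly all actives have a fitted effect of over 55% in size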
Outline: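 LYMP2-023 human lymphoblastoid cells, 2500/well, preincubated 5 hr at 37 C, then compound-treated 24 hr at 37 C in complete medium. CellTiter-Glo luminescence (ATP) after 30 min at room temperature; AC50 from Hill-equation fits; tetraoctylammonium bromide positive control.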

[6] = Cell Viability - LYMP2-012 (AID 982);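 also: cellular ATP by luciferase luminescence where a drop means cytotoxicity; cells exposed to compound for one day before reading; nearly all actives have a fitted effect of over 55% in size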
[7] = Cell Viability - LYMP2-024 (AID 988); also: nearly all actives have a fitted effect of over 60% in size
Outline: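 Human lymphoblastoid LYMP2-024 cells (2500/well) rested 5 hr, then treated with compound for 24 hr at 37 C in complete medium. Viability was measured as intracellular ATP by CellTiter-Glo luminescence. AC50 values came from Hill-equation fits.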

[8] = target: Vitamin D3 receptor (Homo sapiens) (UniProt P11473); experiment: qHTS assay for small molecule antagonists of vitamin D receptor signaling (AID 588541; calls by dose curve;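 also: receptor activated by calcitriol during compound treatment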)
Vitamin D3 receptor (Homo sapiens), sequence (P11473 whole entry, looked up): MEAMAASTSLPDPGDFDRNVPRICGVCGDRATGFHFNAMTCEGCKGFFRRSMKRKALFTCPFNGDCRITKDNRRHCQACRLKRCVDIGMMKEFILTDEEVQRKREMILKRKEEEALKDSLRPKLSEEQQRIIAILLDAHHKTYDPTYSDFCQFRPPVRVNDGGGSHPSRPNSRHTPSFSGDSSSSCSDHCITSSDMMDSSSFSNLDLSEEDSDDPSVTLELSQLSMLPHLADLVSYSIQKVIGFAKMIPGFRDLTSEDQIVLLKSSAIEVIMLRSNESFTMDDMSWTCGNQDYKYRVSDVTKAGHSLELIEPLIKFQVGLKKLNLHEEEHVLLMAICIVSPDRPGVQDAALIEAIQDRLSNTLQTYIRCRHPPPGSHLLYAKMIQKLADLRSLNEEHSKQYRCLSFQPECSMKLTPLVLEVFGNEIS
Outline: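 Antagonist-mode beta-lactamase reporter assay: HEK293T VDR-UAS-bla cells were exposed to titrated compound alongside 1-alpha,25-dihydroxyvitamin D3 at 3 nM final for 16 h. Values were normalized to the 50 nM agonist control and DMSO basal, with IC50 and efficacy from Hill equation fits.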

[9] = MultiTox-Fluor Cytotoxicity Assay - LYMP1-002 - Live Cells (AID 955)
Outline: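 Human lymphoblastoid LYMP1-002 cells, 2500/well, treated 16 h at 37 C in complete medium. Live-cell protease activity via GF-AFC fluorescence (Ex/Em 405/510) after 60 min reagent incubation; AC50 from Hill fits.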

[10] = Cell Viability - LYMP2-019 (AID 973); also: nearly all actives have a fitted effect of over 55% in size
Outline: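 Human lymphoblastoid LYMP2-019 cells (2500/well) preincubated 5 h at 37 C, then treated 24 h at 37 C in complete medium. Viability by CellTiter-Glo ATP luminescence after 30 min at room temperature; AC50 from Hill fits.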

[11] = Cell Viability - LYMP2-007 (AID 979);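 also: cells exposed to compound for 24 h before reading; nearly all actives have a fitted effect of over 60% in size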
Outline: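 Human lymphoblastoid LYMP2-007 cells (2500/well) preincubated 5 h at 37 C, then treated 24 h at 37 C in complete medium. Viability by CellTiter-Glo ATP luminescence after 30 min at room temperature; AC50 from Hill fits.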

[12] = target: Bile acid receptor (Homo sapiens) (UniProt Q96RI1); experiment: qHTS assay for small molecule antagonists of farnesoid X receptor signaling (AID 588526; calls by dose curve; also: potency is read from the fitted curve at half-maximal effect)
Bile acid receptor (Homo sapiens), sequence (Q96RI1 whole entry, looked up): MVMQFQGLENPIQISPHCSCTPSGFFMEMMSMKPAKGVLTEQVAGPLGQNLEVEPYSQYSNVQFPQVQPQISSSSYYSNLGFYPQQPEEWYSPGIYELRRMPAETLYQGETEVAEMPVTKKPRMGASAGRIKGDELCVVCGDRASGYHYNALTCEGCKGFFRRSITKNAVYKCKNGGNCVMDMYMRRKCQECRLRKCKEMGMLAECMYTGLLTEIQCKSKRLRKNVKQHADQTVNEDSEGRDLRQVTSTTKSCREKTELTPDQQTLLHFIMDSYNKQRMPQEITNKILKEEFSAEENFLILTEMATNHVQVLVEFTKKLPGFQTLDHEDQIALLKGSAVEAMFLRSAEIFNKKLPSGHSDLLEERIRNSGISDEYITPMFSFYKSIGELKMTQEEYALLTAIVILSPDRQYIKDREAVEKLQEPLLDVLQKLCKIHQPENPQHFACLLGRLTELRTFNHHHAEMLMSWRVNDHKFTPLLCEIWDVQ
Outline: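 Beta-lactamase reporter antagonist mode: HEK293T FXR-UAS-bla cells, titrated compound, CDCA stimulation, 16 h 37 C, CCF4 dye 2 h RT. Data normalized to CDCA 50 uM and DMSO; Hill-fit IC50.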

[13] = target: Glucocorticoid receptor (Homo sapiens) (UniProt P04150); experiment: qHTS assay for small molecule antagonists of glucocorticoid receptor signaling (AID 588533; active = well fitted inhibition curve with a large enough effect in the signal ratio, with a control signal flat, not every such curve was filed as active; the % refers to the signal ratio;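 also: cells stimulated with 2 nM dexamethasone as agonist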)
Glucocorticoid receptor (Homo sapiens), sequence (P04150 whole entry, looked up): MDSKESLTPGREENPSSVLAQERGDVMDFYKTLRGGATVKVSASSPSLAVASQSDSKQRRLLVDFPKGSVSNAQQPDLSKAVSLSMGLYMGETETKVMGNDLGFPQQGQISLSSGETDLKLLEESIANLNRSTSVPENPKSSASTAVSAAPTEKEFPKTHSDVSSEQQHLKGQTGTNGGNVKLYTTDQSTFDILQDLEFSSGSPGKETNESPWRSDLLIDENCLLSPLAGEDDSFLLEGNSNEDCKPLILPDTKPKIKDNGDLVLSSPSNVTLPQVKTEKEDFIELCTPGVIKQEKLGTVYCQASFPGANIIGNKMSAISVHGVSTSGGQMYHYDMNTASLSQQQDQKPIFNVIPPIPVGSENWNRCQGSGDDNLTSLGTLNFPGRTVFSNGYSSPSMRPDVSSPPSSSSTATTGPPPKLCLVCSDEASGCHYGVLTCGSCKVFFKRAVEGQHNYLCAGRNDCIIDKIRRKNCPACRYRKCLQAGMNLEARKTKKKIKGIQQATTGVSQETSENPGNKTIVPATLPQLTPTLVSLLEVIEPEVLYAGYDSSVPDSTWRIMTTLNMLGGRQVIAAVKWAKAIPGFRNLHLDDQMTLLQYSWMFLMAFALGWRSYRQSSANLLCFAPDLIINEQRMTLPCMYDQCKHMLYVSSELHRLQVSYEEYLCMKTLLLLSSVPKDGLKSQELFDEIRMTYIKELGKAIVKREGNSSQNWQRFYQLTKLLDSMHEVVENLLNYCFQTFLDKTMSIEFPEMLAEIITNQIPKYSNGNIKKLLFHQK
Outline: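 Antagonist-mode qHTS: compound titrations added to GRE-bla HeLa cells, then dexamethasone 2 nM final; 18 h, 37 C. CCF4 FRET fluorescence normalized to dexamethasone and DMSO; IC50 from Hill fit.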

[14] = qHTS assay to identify small molecules that stimulate interleukin-8 (IL-8) secretion (AID 651758; active = well fitted activation curve with a large enough effect in the signal ratio; the % refers to the signal ratio)
Outline: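 Secreted IL-8 measured by TR-FRET sandwich (cryptate and XL665 antibodies) from THP-1 cells exposed to compound overnight (16 hrs, 37 C).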

[15] = Cell Viability - LYMP2-011 (AID 969);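 also: cells exposed to compound for 24 hours; nearly all actives have a fitted effect of over 60% in size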
Outline: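 2500 cells/well in complete medium, compound-treated 24 h at 37 C. Viability read as intracellular ATP by CellTiter-Glo luminescence after 30 min at room temperature. AC50 from Hill fits of qHTS concentration-response data.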

[16] = target: Estrogen receptor (Homo sapiens) (UniProt P03372); experiment: qHTS assay for small molecule agonists of estrogen receptor alpha signaling (AID 588514; calls by dose curve; also: nearly all actives have a fitted effect of over 70% in size)
Estrogen receptor (Homo sapiens), sequence (P03372 whole entry, looked up): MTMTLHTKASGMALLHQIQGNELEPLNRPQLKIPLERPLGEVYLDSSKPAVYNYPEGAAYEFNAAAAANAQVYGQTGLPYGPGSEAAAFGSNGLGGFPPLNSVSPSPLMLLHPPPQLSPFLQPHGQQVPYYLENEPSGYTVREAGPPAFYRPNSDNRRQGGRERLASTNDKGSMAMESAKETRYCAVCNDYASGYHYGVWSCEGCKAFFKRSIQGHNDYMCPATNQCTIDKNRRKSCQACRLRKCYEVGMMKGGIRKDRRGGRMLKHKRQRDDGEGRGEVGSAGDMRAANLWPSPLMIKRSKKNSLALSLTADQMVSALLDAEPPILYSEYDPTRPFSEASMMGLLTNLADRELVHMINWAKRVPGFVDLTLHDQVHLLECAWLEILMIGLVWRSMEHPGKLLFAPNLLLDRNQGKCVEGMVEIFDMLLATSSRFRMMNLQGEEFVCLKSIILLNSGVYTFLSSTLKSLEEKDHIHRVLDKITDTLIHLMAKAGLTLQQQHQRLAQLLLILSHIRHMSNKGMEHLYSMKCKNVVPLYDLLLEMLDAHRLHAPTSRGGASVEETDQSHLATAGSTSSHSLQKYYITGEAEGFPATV
Outline: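 ER-alpha-UAS-bla GripTite HEK293 cells, 5000/well in 2% charcoal/dextran-stripped FBS medium, treated with compound titrations 18 h at 37 C. CCF4 beta-lactamase read by fluorescence after 2 h RT; normalised to 20 nM 17-beta-estradiol (100%) and DMSO (0%), Hill fit for EC50 and efficacy.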

[17] = qHTS assay for small molecule antagonists of peroxisome proliferator-activated receptor delta signaling (AID 588535); conditions: HEK293T PPARd-UAS-bla, beta-lactamase FRET ratio, 18 h; 460 nm channel;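 also: cells co-treated with a PPAR-delta agonist as stimulator during compound exposure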
Outline: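 HEK293T PPAR-delta-UAS-bla cells, 4000/well, 2% charcoal/dextran FBS; 5 h 37 C; cpd titration; 18 h 37 C; CCF4 2 h RT; FI 460/530 nm; Hill fit → IC50, efficacy.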

[18] = target: Glucocorticoid receptor (Homo sapiens) (UniProt P04150); experiment: qHTS assay for small molecule agonists of glucocorticoid receptor signaling (AID 588532; active = well fitted curve in the direction sought with a large enough effect in the signal ratio, with a control signal flat; the % refers to the signal ratio); conditions: HeLa MMTV-bla, beta-lactamase ratio, agonist, 18 h; stronger effect = higher value; percent of dexamethasone control, DMSO zero
Outline: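 Quantitative HTS using CellSensor MMTV-bla HeLa cells in charcoal/dextran-treated serum; compounds tested up to 92 uM. After 18 h at 37 C, CCF4 dye reported reporter induction.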

[19] = target: Peroxisome proliferator-activated receptor gamma (Homo sapiens) (UniProt P37231); experiment: qHTS assay for small molecule antagonists of peroxisome proliferator-activated receptor gamma signaling (AID 588537; active = well fitted inhibition curve with a large enough effect in the signal ratio, with a control signal flat, not every such curve was filed as active; the % refers to the signal ratio;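 also: reporter cells co-stimulated with 50 nM rosiglitazone agonist during compound treatment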)
Peroxisome proliferator-activated receptor gamma (Homo sapiens), sequence (P37231 whole entry, looked up): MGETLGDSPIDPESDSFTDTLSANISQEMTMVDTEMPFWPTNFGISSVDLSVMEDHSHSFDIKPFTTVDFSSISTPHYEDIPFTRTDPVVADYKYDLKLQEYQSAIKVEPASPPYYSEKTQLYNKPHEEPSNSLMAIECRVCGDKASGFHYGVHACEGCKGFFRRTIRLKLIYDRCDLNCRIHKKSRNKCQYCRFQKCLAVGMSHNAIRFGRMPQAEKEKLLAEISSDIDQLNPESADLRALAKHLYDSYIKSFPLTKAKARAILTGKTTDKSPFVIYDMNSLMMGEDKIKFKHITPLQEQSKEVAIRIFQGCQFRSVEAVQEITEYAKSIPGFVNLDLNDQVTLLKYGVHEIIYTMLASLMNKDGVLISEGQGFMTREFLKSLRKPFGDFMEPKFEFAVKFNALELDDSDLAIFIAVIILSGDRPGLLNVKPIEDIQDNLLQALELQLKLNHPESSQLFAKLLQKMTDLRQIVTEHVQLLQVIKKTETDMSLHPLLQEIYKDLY
Outline: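 Antagonist mode, beta-lactamase reporter in HEK293; charcoal/dextran FBS 1%; 3000 cells/well, 37 C 6-6.5 h; cpd titration + rosiglitazone 50 nM final, 16 h 37 C; CCF4, 2 h RT; 460/530 nm; Hill fit → IC50, efficacy.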

[20] = target: Retinoic acid receptor RXR-alpha (Homo sapiens) (UniProt P19793); experiment: qHTS assay for small molecule agonists of retinoid X receptor alpha signaling (AID 588544; calls by dose curve)
Retinoic acid receptor RXR-alpha (Homo sapiens), sequence (P19793 whole entry, looked up): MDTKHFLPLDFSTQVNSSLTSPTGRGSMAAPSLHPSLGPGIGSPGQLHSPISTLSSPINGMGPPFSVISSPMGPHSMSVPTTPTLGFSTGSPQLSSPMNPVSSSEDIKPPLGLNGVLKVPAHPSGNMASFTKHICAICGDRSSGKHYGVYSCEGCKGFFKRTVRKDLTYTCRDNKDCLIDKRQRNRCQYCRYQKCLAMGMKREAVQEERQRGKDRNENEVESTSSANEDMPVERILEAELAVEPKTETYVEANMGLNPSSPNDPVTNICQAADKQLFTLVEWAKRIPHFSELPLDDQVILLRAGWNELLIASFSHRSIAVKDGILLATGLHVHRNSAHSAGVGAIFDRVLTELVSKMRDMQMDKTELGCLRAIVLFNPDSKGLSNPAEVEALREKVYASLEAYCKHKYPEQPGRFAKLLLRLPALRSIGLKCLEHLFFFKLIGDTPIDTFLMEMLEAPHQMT

| Structure (SMILES) | Potency [1] | activity change, negative = cytotoxicity [2] | Potency [3] | Potency [4] | Potency [5] | Potency [6] | Potency [7] | Potency [8] | outcome [9] | Potency [10] | Potency [11] | Potency [12] | Potency [13] | Potency [14] | Potency [15] | Potency [16] | max response [17] | activation [18] | Potency [19] | Potency [20] |
| --- | --- | --- | --- | --- | --- | --- | --- | --- | --- | --- | --- | --- | --- | --- | --- | --- | --- | --- | --- | --- |
| Cc1cccnc1 | inactive | -24.9% (inactive) | inactive | inactive | inactive | inactive | inactive | inactive | – | – | – | – | – | – | – | – | – | – | – | – |
| CC(=O)OCc1ccc2c(c1)OCO2 | inactive | – | inactive | – | – | inactive | inactive | inactive | inactive | inactive | inactive | inactive | inactive | inactive | – | – | – | – | – | – |
| CCC(Cl)CC(Cl)C(Cl)C(Cl)C(Cl)C(C)Cl (stereo unspecified) | – | – | inactive | – | – | – | inactive | – | inactive | – | – | – | – | inactive | inactive | inactive | -12% | – | – | – |
| CN(C)c1ccc(Cc2ccc(N(C)C)cc2)cc1 | – | -18.8% (inactive) | inactive | – | – | inactive | inactive | – | inactive | – | inactive | inactive | inactive | – | inactive | – | 11.4% and 3.82% | 7.64% (inactive) and -3.57% (inactive) | inactive | – |
| CC(=O)c1ccc(Cl)c(Cl)c1Cl | – | -14.4% (inactive) | inactive | inactive | – | – | inactive | inactive | – | inactive | inactive | – | inactive | – | inactive | inactive | – | 1.81% (inactive) | – | inactive |
| CC(C)S | – | -8.42% (inactive) | – | – | – | – | – | – | inactive | inactive | inactive | – | inactive | – | inactive | inactive | -7.04% | – | inactive | – |
| Cc1ccc2ccc3cccc4ccc1c2c34 | – | -8.7% (inactive) | inactive | – | – | inactive | – | – | inactive | – | – | 44.7 µM (active) | inactive | – | – | inactive | 18.4% | -3.78% (inactive) | inactive | inactive |
| c1ccc2ncccc2c1 | – | -0.00606% (inactive) | – | inactive | inactive | – | – | – | inactive | inactive | – | – | inactive | inactive | – | inactive | 41.8% | -12.1% (inactive) | – | inactive |
| CCCC(=O)OC(=O)CCC | inactive | – | inactive | – | inactive | – | – | – | inactive | inactive | – | – | – | – | inactive | – | 16.1% and 21.1% | – | inactive | – |
| Nc1cc([N+](=O)[O-])ccc1O | inactive | – | inactive | – | inactive | – | inactive | inactive | – | inactive | inactive | – | inactive | – | inactive | – | 32.9% and 36.8% | -3.65% (inactive) and -4.48% (inactive) | inactive | – |
| COc1ccc([N+](=O)[O-])cc1N | inactive | – | – | inactive | inactive | inactive | inactive | – | inactive | – | inactive | inactive | inactive | – | – | inactive | 74.5% and 5.37% | – | – | – |
| O=[N+]([O-])c1ccc(F)cc1F | inactive | – | inactive | inactive | inactive | – | – | – | inactive | – | inactive | – | – | – | inactive | inactive | 10.2% | – | – | inactive |
| c1ccncc1 | – | -13.1% (inactive) | inactive | inactive | inactive | – | – | inactive | inactive | inactive | inactive | – | – | – | inactive | inactive | – | – | inactive | inactive |
| Oc1ccc2c(c1)OCO2 | inactive | – | inactive | – | – | – | – | inactive | inactive | inactive | – | – | inactive | inactive | inactive | inactive | – | -0.95% (inactive) | – | inactive |
| COc1ccc(C)cc1N | inactive | – | – | – | inactive | inactive | inactive | – | inactive | – | – | – | inactive | – | inactive | inactive | 4.23% | 9.32% (inactive) | – | inactive |
| CCNC(=S)NCC | inactive | – | inactive | inactive | inactive | inactive | – | – | – | inactive | inactive | – | – | – | inactive | inactive | 61.6% | – | inactive | – |
| O=[N+]([O-])c1cccc(I)c1 | – | – | inactive | inactive | inactive | inactive | – | – | inactive | inactive | inactive | – | inactive | – | inactive | inactive | 12.5% | -12.6% (inactive) | – | – |
| c1cc2c3c(c1)ccc1cccc(c13)C2 | – | -13.2% (inactive) | inactive | inactive | inactive | – | – | – | inactive | – | – | – | – | inactive | – | – | 4.88% | -6.79% (inactive) | – | inactive |
| C/C(Cl)=C/CCl | – | -23.5% (inactive) | inactive | inactive | inactive | – | – | – | inactive | inactive | inactive | inactive | – | – | – | inactive | 5.39% | – | inactive | inactive |
| C1CCCNCC1 | – | – | inactive | – | inactive | inactive | – | – | inactive | inactive | – | – | inactive | – | – | inactive | -36.7% | 8.29% (inactive) | – | inactive |
| CC(=O)OC1CC(C)OC(C)O1 (stereo unspecified) | inactive | – | – | – | – | – | – | – | – | inactive | inactive | inactive | inactive | – | inactive | – | -8.33% and -2.28% | – | inactive | inactive |
| OCC(CBr)(CBr)CBr | inactive | – | inactive | inactive | inactive | – | inactive | – | – | inactive | – | – | – | – | inactive | inactive | 9.08% | 0.0544% (inactive) | inactive | inactive |
